Drawing on PubChem BioAssay (NCI), this text covers growth for 7 molecules.

What all share (test): NCI-60 one-dose screen, 48 h (100 = growth as untreated, 0 = no growth, -100 = all killed)
What all share (settings): 10 µM unless noted

Assay [1] has as its system DU-145 prostate.
The subject of assay [2] is K-562 leukemia.
Assay [3] concerns MALME-3M melanoma.
Assay [4] concerns MDA-MB-231 breast.
The subject of assay [5] is RXF 393 renal.
Assay [6] relates to SF-268 CNS.
Assay [7] concerns SF-295 CNS.
Assay [8] has as its system SF-539 CNS.
In assay [9] the test system is UACC-257 melanoma.
In assay [10] the test system is M14 melanoma.
Assay [11] relates to HCT-15 colon.
Assay [12] concerns HT29 colon.
In assay [13] the test system is SNB-75 CNS.
Assay [14] deals with SNB-19 CNS.
Assay [15] concerns U251 CNS.
Assay [16] concerns PC-3 prostate.
For assay [17], the system named is SK-MEL-5 melanoma.
Assay [18] deals with LOX IMVI melanoma.
Assay [19] relates to SK-MEL-28 melanoma.
For assay [20], the system named is UACC-62 melanoma.

This is part of a sample that, as a whole, favours compounds with a hit. Of some 83,000 tested, about 20% had one in any assay.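 Single-dose data. Exposure time 48 hours. Values below 10 considered active.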 A number with no mark means an inactive call. Active and inactive are the calls of the source.

Take `COc1ccc(OC)c([N+](=O)[O-])c1C(=O)CNC(C)=O`: the growth in assay [1] is 109%; in [2], 103%; in assay [3] it was 112%; in [4], 98.4%; in assay [5] it was 101%; in assay [6] it was 102%. For the same molecule, the growth in [7] was 95.2%; in assay [8], 101%; in assay [9] it was 105%; in [10], 107%; in [11], 95.8%; in [12], 109%. The growth in assay [13] is 107%; in assay [14], 93.5%; in [15], 97%; in [16] it was 101%; in [17], 101%; in [18] it was 103%. Also, the growth in [19] is 114%.

For the molecule `C=C1C(=O)O[C@H]2[C@H]1CC/C(COC(=O)NCc1ccc(Cn3c(=O)sn(-c4ccc(Cl)cc4)c3=O)cc1)=C\CC[C@@]1(C)O[C@@H]21`, the growth in [1] was 18.1%; in assay [2] it was 6.2% (active); in assay [3], 65.2%; in assay [4], 54.7%; in [5], 62%; in assay [6] it was 83.7%. Besides, the growth in assay [7] is 99.5%; in assay [8] it was 90.8%; in [9], 72.9%; in assay [10] it was 59.2%; in assay [11] it was 54.5%; in assay [12], 37.8%. Further, the growth in assay [13] is 79.7%; in [14], 91.9%; in assay [15], 90.2%; in [16] it was 76.2%; in assay [17], 97.6%; in assay [18] it was 58.4%. The growth in assay [19] was 101%.

On to `CN(Cc1cccc(C(F)(F)F)c1)C(=O)[C@@H](CC(=O)N1CCC(N2CCCCC2)CC1)N1C(=O)[C@@H](N2C(=O)OC[C@@H]2c2ccccc2)[C@H]1/C=C/c1ccccc1`, for which the growth in [1] was 103%; in [2] it was 65.7%; in [3], 96.8%; in assay [4], 55.7%; in [5], 76.3%; in assay [6], 77.8%. Also, the growth in assay [7] is 90.8%; in assay [8], 81.9%; in [9], 88.9%; in assay [10] it was 98.7%; in assay [11], 94.1%; in assay [12] it was 86.6%. The growth was 81.3% in assay [13]; 81% in [14]; 67.1% in assay [15]; 67.1% in assay [16]; 34.5% in [17]; 69.2% in assay [18]. For the same molecule, the growth in assay [19] is 93.3%.

`Cc1cccc(C[C@H](NC(=O)Nc2ccc(Cl)cc2F)C(=O)N[C@@H]2C(=O)N3C[C@H](O)C[C@H]3C(=O)N3CCCC[C@H]3C(=O)N[C@@H](C)C(=O)N3C[C@H](C)C[C@H]3C(=O)O[C@H]2C)c1`: the growth in assay [1] is 15.1%; in assay [2], 12.5%; in assay [3] it was 7.7% (active); in assay [4] it was -32.6% (active); in assay [5], -18.1% (active); in assay [6], 11.6%. Moreover, the growth was -21.3% (active) in [7]; 7.42% (active) in assay [8]; 14.9% in assay [9]; 3.02% (active) in assay [10]; 27.9% in assay [11]; -10.5% (active) in assay [12]. For the same molecule, the growth in assay [13] is 4.64% (active); in [14] it was 16.2%; in [15], 16.4%; in assay [16], 7.99% (active); in [17], -70.4% (active); in [18], 9.07% (active). In addition, in assay [19], the growth was 0.552% (active).

Regarding `CC(C)C1=NOC(=O)C1=Cc1cn(-c2ccccc2)nc1-c1ccc(Cl)cc1`, the growth in assay [1] is 94.3%; in [2], 42.8%; in [3], 93.2%; in [4], 97%; in assay [5], 58.2%; in assay [6], 99.3%. For the same molecule, the growth is 96.9% in assay [7]; 75.9% in assay [8]; 105% in assay [9]; 76.4% in [10]; 64.9% in assay [11]; 67.9% in assay [12]. For the same molecule, the growth in [13] was 83.8%; in [14] it was 86%; in assay [15], 71.1%; in assay [16] it was 78.7%; in assay [17] it was 83.2%; in [18], 6.02% (active). Further, in assay [19], the growth was 84.9%.

Consider `CCCCC(CC)COC(=O)C[N+](C)(C)CCOC(c1ccccc1)c1ccccc1` (stereo not drawn), for which the growth in assay [1] is 85.1%; in assay [2], 14.6%; in assay [3] it was 30.8%; in assay [4], 29.3%; in [5], -4.09% (active); in assay [6], 49%. Moreover, the growth in [7] is 74.4%; in assay [8], 69.7%; in assay [9], 2.69% (active); in assay [10], 20.3%; in assay [12] it was 28.3%; in assay [13], 10.8%. The growth in [14] is 40.7%; in [15], 30.8%; in assay [16], 19.5%; in [17] it was -79.8% (active); in [20], -20.1% (active); in assay [18] it was 1.39% (active). Besides, the growth in assay [19] was 11.1%.

On to `OC(c1ccc(Cl)cc1)(c1ccc(Cl)cc1)C(O)(c1ccc(Cl)cc1)c1ccc(Cl)cc1`, for which the growth in assay [1] is 61.3%; in assay [2], 32.4%; in assay [3], 70.9%; in assay [4], 39.8%; in assay [5], 16.2%; in assay [6], 38.9%. For the same molecule, the growth is -2.57% (active) in assay [7]; 87.2% in [8]; 64.7% in assay [9]; 35.6% in [10]; 33.8% in assay [11]; 24% in [12]. The growth in [13] was 27.8%; in assay [14] it was 40.5%; in [15], 46.6%; in assay [16], 33.5%; in [17], 71.7%; in assay [18], 11.2%. Moreover, the growth in [19] is 73.7%.
